PubChem BioAssay AID1851 (National Center for Advancing Translational Sciences (NCATS), 2009)
Where “and” joins values, the source holds several entries; their conditions need not be identical. Equal entries are not always repeated. About 2,600 (16%) of roughly 16,000 compounds were called active. Not shown: some 20% with an inconclusive outcome. Calls follow the shape of the dose curve; as a rule, active = well fitted curve in the direction sought with a large enough effect; inconclusive = small, poorly fitted or top-dose-only effect, or effect the other way; inactive = no such curve, though single readings can be large or run the other way. Only a sample is shown. Where a structure was tested more than once in an assay, its records may differ in their call.

Molecular target: Cytochrome P450 2D6 (Homo sapiens) (UniProt P10635)
Sequence (P10635 whole entry, looked up): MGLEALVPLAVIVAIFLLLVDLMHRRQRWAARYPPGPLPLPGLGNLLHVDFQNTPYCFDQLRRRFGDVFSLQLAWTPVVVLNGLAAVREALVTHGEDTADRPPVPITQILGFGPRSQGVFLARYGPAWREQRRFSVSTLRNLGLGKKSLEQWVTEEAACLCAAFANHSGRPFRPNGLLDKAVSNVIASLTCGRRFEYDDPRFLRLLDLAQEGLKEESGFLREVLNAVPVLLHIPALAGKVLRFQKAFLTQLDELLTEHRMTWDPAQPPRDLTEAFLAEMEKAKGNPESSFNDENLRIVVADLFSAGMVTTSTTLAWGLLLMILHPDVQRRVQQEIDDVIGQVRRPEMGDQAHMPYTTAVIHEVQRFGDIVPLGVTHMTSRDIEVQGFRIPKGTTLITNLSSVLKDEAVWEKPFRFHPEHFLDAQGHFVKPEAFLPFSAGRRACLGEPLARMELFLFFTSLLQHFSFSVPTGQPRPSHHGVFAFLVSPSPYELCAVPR
Assay: Cytochrome panel assay with activity outcomes
Conditions: recombinant CYP, pro-luciferin dealkylation, luminescence, p450-cyp2d6; series mostly up to 57.1 µM; activity, negative = inhibition: at the top concentration
% is scaled to controls: 0 for no effect and ±100 for the full control effect.

Compound | activity, negative = inhibition | AC50
CN(C)c1ccc(-c2cncnc2NCCc2cnc[nH]2)cc1 |  | 5.01 µM (active)
CC(C)(C)NC(=O)Cn1nnc(-c2ccccc2NC(=O)c2cnccn2)n1 | 11.1% (inactive) | 
COc1ccc(CN[C@H](C)C(=O)O)cc1 | 6.89% [at 11.4 µM] (inactive) | 
CN(C)S(=O)(=O)c1nc(Cl)c2[nH]cnc2n1 | 9.4% [at 11.4 µM] (inactive) | 
Cc1cc(=O)oc(C)c1C(=O)NCc1ccccn1 | 6.42% (inactive) | 
c1ccc(-c2nc3ccccc3o2)nc1 | -8.6% (inactive) | 
CS(=O)(=O)N1CCC[C@@]2(CCN(c3ccncc3)C2)C1 | -1.64% (inactive) | 
CCC/C=C(\CCC)C(NS(=O)(=O)c1cccs1)c1ccc(C(=O)OC)cc1 (stereo not given) |  | 6.31 µM (active)
c1ccc(-c2nc(-c3cccs3)[nH]c2-c2ccccc2)cc1 | -25.3% (inactive) | 
CC(C)(C)OC(=O)NCCc1nnc(SCC(=O)Nc2cccc(Cl)c2)o1 | -19.6% (inactive) | 
N#CCCn1c(=O)c(-c2ccc(F)cc2)nc2cnc(OCc3ccccc3)nc21 | 8.49% (inactive) | 
Cc1ccc(-n2nc(C)c3c2OC(N)=C(C#N)C3c2ccco2)cc1 (stereo not given) | -22.5% (inactive) | 
CC1(C)CC(=O)C2=C(C1)N(Cc1ccccc1)C(=O)C2(O)C(F)(F)F (stereo not given) | 0.612% (inactive) | 
CCC(C)n1c(NC(=O)c2ccccc2)c(C#N)c2nc3ccccc3nc21 (stereo not given) | -25% (inactive) | 
CO/N=C(\C)CCN1CCCc2nc(C)c(C)cc21 |  | 3.98 µM (active)
CC(=O)NCCNc1ccnc(-c2ccccc2C)n1 | -10.3% (inactive) | 
CCOC(=O)C1(S(=O)(=O)c2ccccc2)CCN(Cc2ccccc2)CC1 |  | 2 µM (active)
CCNc1ncc2nc(-c3cccc(C#N)c3)c(=O)n(CCC#N)c2n1 |  | 0.0316 µM (active)
COc1ccc(/C=N\NC(=O)O)cc1 | 12.1% [at 11.4 µM] (inactive) | 
O=c1ccc(NS(=O)(=O)c2ccc(Cl)cc2)cn1Cc1ccc(Cl)c(Cl)c1 |  | 7.94 µM (active)
CN(C)c1nc(NCc2ccccc2)nc(N/N=C/c2ccc(Cl)cc2Cl)n1 | -14% (inactive) | 
CN1CCN(c2cc(-c3ccccc3C(F)(F)F)ncn2)CC1 | -0.967% (inactive) | 
Oc1c(CN2CCOCC2)cc(-c2ccccc2)cc1CN1CCOCC1 |  | 12.6 µM (active)

Compound | activity, negative = inhibition | AC50
COc1ccc(OC)c2[nH]c(=O)c(CCNC(=O)C3CCCCC3)cc12 | 12.1% (inactive) | 
Cc1ccc(NC(=O)NNC(=O)Cn2nc(-c3ccccc3)c(-c3ccccc3)c(C#N)c2=O)cc1 | -28.9% (inactive) | 
CC(C)(C)c1ccc(OCC(=O)O)c(Cl)c1 | 12.8% [at 11.4 µM] (inactive) | 
Cn1c(=O)c2[nH]c(/N=N\N3CCN(CCO)CC3)nc2n(C)c1=O | 3.89% [at 11.4 µM] (inactive) | 
CC(=O)N1CCC(=O)N(C(C)C)c2ccccc21 |  | 3.16 µM (active)
Cc1ccc(-n2cnc(=O)c3cccnc32)cc1 | 1.45% (inactive) | 
O=P(O)(COc1ccccc1)COc1ccccc1 | 36% (inactive) | 
CCCCSC(=S)N(C)C1CCS(=O)(=O)C1 (stereo not given) | -20.3% (inactive) | 
CC(C)C(=O)NC(=S)Nc1ccccc1C(=O)Nc1ccccc1 | 0.519% (inactive) | 
Nc1c2c(nc3ccccc13)CCCC2 |  | 5.01 µM (active) and inactive
Cn1cc(C(=O)c2ccc(Cl)cc2Cl)cc1C(=O)O | 11.2% (inactive) | 
COCCn1c(=O)c(-c2cn(C)c3ccccc23)nc2cnc(N3CCNCC3)nc21 | -5.08% (inactive) | 
COC(=O)c1ccccc1OCC(=O)N1CCN(c2ccc(OC)cc2)CC1 | 0.575% (inactive) | 
CC[C@]1(O)C[C@@H]2CN(CCc3c([nH]c4ccccc34)[C@](C(=O)OC)(c3cc4c(cc3OC)N(C=O)[C@H]3[C@@](O)(C(=O)OC)[C@H](C(=O)OC)[C@@]5(CC)C=CCN6CC[C@]43[C@H]65)C2)C1 | 10.5% (inactive) | 
Cc1ccc(C(=O)NC(=S)N2CC(C)OC(C)C2)cc1[N+](=O)[O-] (stereo not given) | -2.21% (inactive) | 
Cc1cc(C)nc(SCCc2cccc[n+]2C)n1 | -2.83% [at 11.4 µM] (inactive) | 
NC1=NC2(CCCCC2)N=C(Nc2ccc(F)cc2F)N1 |  | 12.6 µM (active)
O=c1cnc2cnc(Nc3ccccc3)nc2n1C[C@H]1CCCO1 | -9.42% (inactive) | 
CC(=O)NCCNc1ncnc2ccc(-c3ccccc3C#N)cc12 | -9.82% (inactive) | 
CCC(=O)Nc1ccc2c(c1)C(=O)c1ccccc1C2=O |  | 7.08 µM (active)
O=C(O)CCC(=O)N1CCC[C@H]1C(=O)O | 15.4% (inactive) | 
CC(c1ccccc1C(O)c1ccccc1)N(C)C (stereo not given) | -28.5% (inactive) | 
O=S(=O)(O)c1cc(O)c2c(O)c(N=Nc3cccc4ccccc34)c(S(=O)(=O)O)cc2c1 | -16% [at 11.4 µM] (inactive) | 

Compound | activity, negative = inhibition | AC50
CCCN1CNC(=S)N(c2cccc(C)c2C)C1 | -4.4% (inactive) | 
Cn1cc(-c2nc3cnc(Oc4ccccc4)nc3n(Cc3cccs3)c2=O)c2ccccc21 | 7.6% (inactive) | 
Cc1cccc(CSCCNC(=O)c2ccc(N(C)S(=O)(=O)c3ccccc3)cc2)c1 |  | 3.98 µM (active)
COc1ccc(OC)c(NC(=O)Cn2cccc2)c1 | -4.42% (inactive) | 
O=C(CCCCCn1c(=S)[nH]c2cc3c(cc2c1=O)OCO3)N1CCN(C2CCCCC2)CC1 |  | 8.91 µM (active)
Brc1ccc(-c2nnc(-c3ccccc3)c(N3CCSCC3)n2)cc1 | -7.56% (inactive) | 
COc1ccc(NC(=O)COc2ccc(CNCCCN3CCOCC3)cc2OC)cc1 | -25.3% (inactive) | 
CN(C)Cc1ccccc1-c1nccc(NCc2cccs2)n1 |  | 1.58 µM (active)
O=C(O)/C=C\C(=O)N1Cc2cc3ccccc3nc2C1 | -1.33% [at 11.4 µM] (inactive) | 
COc1ccc(-c2noc(C3CCCN(C(=O)c4ccccc4OC)C3)n2)cc1OC (stereo not given) | -13.3% (inactive) | 
O=C(NCc1n[nH]c(=S)n1-c1cccc(Cl)c1)c1ccc(S(=O)(=O)N2CCCC2)cc1 | 4.31% (inactive) | 
COc1ccc(NC(=O)CC2C(=O)N(c3cccc(OC)c3)C(=O)N2C2CCCCC2)cc1 (stereo not given) | -8.55% (inactive) | 
CCCOc1cc(N)ccc1C(=O)OCCN(CC)CC |  | 2 µM (active)
N#CC(C#N)=C(N)/C(C#N)=C/c1ccc(O)cc1 | -1.02% (inactive) | 
CCOC(=O)N/N=C\c1ccc([N+](=O)[O-])o1 | -12.6% (inactive) | 
O=C(Nc1ccc2c(c1)nc1n2CCN(C2CCCCC2)C1)NC1CCCCC1 |  | 12.6 µM (active)
CC(=O)OC[C@@H]1O[C@H](C/C=N\O[C@@H](C)c2cn([C@H](CO)Cc3ccccc3)nn2)C=C[C@@H]1OC(C)=O | 6.63% [at 11.4 µM] (inactive) and -11.6% [at 11.4 µM] (inactive) | 
Cc1c(CCC(C)C)c(-n2ccnc2C)n2c(nc3ccccc32)c1C#N | -7.46% (inactive) | 
Cc1ccc2cc(C(=O)O)c(C)nc2c1 | 14.1% (inactive) | 
CNC(=O)[C@H]1O[C@H](n2cnc3c(NCc4cccc(I)c4)ncnc32)[C@@H](O)[C@@H]1O | -3.89% (inactive) | 
COC(=O)C/C=C\[C@@H](C)[C@@H](/C=N\OC[C@@H](O)[C@H]1O[C@H]2OC(C)(C)O[C@H]2[C@@H]1O)NS(=O)(=O)c1ccc(C)cc1 | -10.1% [at 11.4 µM] (inactive) | 
CN1CCN(c2ncc3nc(CCc4ccccc4)c(=O)n(C)c3n2)CC1 | -8.43% (inactive) | 
Cn1c(=O)n(C)c2cc(/C=N/n3cnnc3)ccc21 | 21.8% (inactive) | 

Compound | activity, negative = inhibition | AC50
O=C1c2ccccc2C(=O)N1CC1CCCO1 (stereo not given) | 27.8% (inactive) | 
OCCCNCc1ccccn1 | 12.8% [at 11.4 µM] (inactive) | 
O=C(c1ccccc1)c1cc(F)c(N2CCOCC2)cc1Cl | -19.5% (inactive) | 
CC(=O)Nc1ccc(NC(=O)Cn2c(-c3ccc(F)cc3)cnc2SCC(=O)Nc2c(C)cccc2C)cc1 | -9.43% (inactive) | 
O=S(=O)(NCc1cc(-c2ccc(Cl)cc2)no1)c1ccc(Cl)cc1 |  | 0.631 µM (active)
CS(=O)c1ccccc1-c1nc(-c2cc(C(F)(F)F)cc(C(F)(F)F)c2)no1 (stereo not given) | -17% (inactive) | 
Cc1ccc(C(=O)C(OC(=O)CN2C(=O)c3ccccc3C2=O)c2ccccc2)cc1 (stereo not given) | 8.39% (inactive) | 
COc1ccc2cc(C)c3nnc(SCC(=O)Nc4nc(-c5ccccc5)cs4)n3c2c1 | 9.28% (inactive) | 
CC(C)(C)c1ccc(C2CC2C(=O)N/N=C\c2cc3ccccc3nc2Cl)cc1 (stereo not given) | 14.5% (inactive) | 
CN1CCC2(CC1)CCN(S(=O)(=O)c1ccccc1)CC2 | 2.59% (inactive) | 
O=C(O)c1ccc(C(=O)c2ccccc2C(=O)O)cc1C(=O)O | 8.1% [at 11.4 µM] (inactive) | 
CCOC(=O)c1ccc(OC(=O)CCCCCN=C(N)N)cc1 |  | 0.316 µM (active)
CNC(=S)NNC(=O)c1sccc1OCc1ccc(C)cc1 | -4.42% (inactive) | 
O=C(NCCOc1nc(N2CCOCC2)nc(N2CCOCC2)n1)Nc1ccccc1 | 6.07% (inactive) | 
S=c1nc(-c2ccccc2)oc2c1CCCC2 | -16.9% (inactive) | 
COc1ccc(C(=O)NCc2ccc(-c3nc4ccccc4s3)cc2)cc1 | -11.6% (inactive) | 
COc1ccc(CNC(=O)c2cnc(C)cn2)cc1 | 5.7% (inactive) | 
O=C(c1ccc2nc3ccc(Cl)cc3c(=O)n2c1)N1CCOCC1 | -14.8% (inactive) | 
CN(C)c1ccc(N=C/C=C2\N(C)c3ccccc3C2(C)C)cc1 |  | 2.24 µM (active)
Cc1cc(C)n(-c2nc(NCC(C)O)c3c4c(sc3n2)COC(C)(C)C4)n1 (stereo not given) | -1.92% (inactive) | 
O=C(Nc1cccc(F)c1)N1CCCC2(CCN(C(=O)c3cnccn3)CC2)C1 | 0.953% (inactive) | 
